# hcDAF-12 act – activates DAF-12 receptor from parasite H. contortus; HEK293 hcDAF-12 lit1-tk-luc reporter, luminescence; 0% DMSO, 100% Δ7-dafachronic acid; activation, % at 6.8 µM; actives 1.4% (n = 370,000);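 active means activation above the mean of all tested compounds plus 3 SD, cut at about 5.5% in these data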;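 further: 100% = response to 3 µM Δ7-dafachronic acid high control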
# DAX1 inh-1 – DAX1 (NR0B1) inhibition, primary screen; inhibition, % at 6.8 µM; HEK293T StAR-luciferase reporter, SF-1/DAX-1 repression relief; actives 1.1% (n = 370,000); AID 652010;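 active means inhibition above the mean over all tested compounds plus 3 SD, cut at about 3.6% in these data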;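 further: 0% = DAX-1 cells with DMSO and 100% = cells lacking DAX-1 with DMSO; higher inhibition means more luminescence from relief of DAX-1 repression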
# DAX1 inh-2 – inhibitors of human orphan nuclear receptor DAX1 (NR0B1); HEK293 Gal4-DAX1 luciferase reporter, luminescence; P51843; actives 0.99% (n = 340,000); inhibition, % at 6.75 µM;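 active means inhibition above the mean over all tested compounds plus 3 SD, cut at about 4.2% in these data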;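 further: 0% = DAX1-transfected cells with DMSO and 100% = empty-vector control cells with DMSO; inhibition shows as a rise in luminescence from relieved DAX1 repression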
# Target sequence (P51843 207-470 limits assumed): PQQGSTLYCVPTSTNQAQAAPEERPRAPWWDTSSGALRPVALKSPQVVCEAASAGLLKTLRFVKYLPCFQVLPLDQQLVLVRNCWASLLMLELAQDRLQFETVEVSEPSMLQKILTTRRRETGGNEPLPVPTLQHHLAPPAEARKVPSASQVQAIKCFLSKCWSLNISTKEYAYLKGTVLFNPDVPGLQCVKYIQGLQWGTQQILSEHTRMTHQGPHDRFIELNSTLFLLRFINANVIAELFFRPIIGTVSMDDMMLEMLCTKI
# hgDAF-12 ag – hgDAF-12 agonism, primary luciferase screen; HEK293 GAL4-hgDAF12 UAS-luciferase reporter, agonist luminescence; normalized to butyrate control; activation, % at 6.8 µM; actives 1.8% (n = 370,000);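 active means activation above a cutoff set at the mean of all screened compounds plus 3 SD, cut at about 10% in these data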;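 further: 0% = DMSO wells and 100% = sodium butyrate wells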
# ssDAF-12 act – activators of S. stercoralis DAF-12 nuclear receptor | HEK293 ssDAF-12/GRIP1 lit1-tk-luc reporter, luminescence; % of 3 µM dafachronic acid response | activation, % at 6.8 µM | actives 1% (n = 370,000);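 active means activation above the mean over all tested compounds plus 3 SD, cut at about 0.9% in these data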;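 further: 0% = DMSO-only wells and 100% = 3 µM delta7-dafachronic acid wells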
# hgDAF12 ag – confirmation of H. glycines DAF-12 agonists; shares compounds with hgDAF-12 ag; HEK293 GAL4-hgDAF12 luciferase reporter, agonist mode; percent of butyrate response; activation, % at 6.8 µM; actives 80% (n = 3,300); AID 743050;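 active means mean activation over triplicate wells above the hit cutoff derived from the earlier primary screen, cut at about 11% in these data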;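 further: 0% = DMSO low control and 100% = 2 mM sodium butyrate high control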
# LXRb DAF12 ctr – activates human LXR-beta, counter-screen for DAF-12 agonists; 3,300 tested, under 10 active; activation, % at 6.8 µM; shares compounds with hgDAF-12 ag; HEK293 Gal4-LXR luciferase reporter, 24 h; AID 743051;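 active means mean activation of the triplicate above a set limit carried over from the primary screen, none filed active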
# * marks the source's active call; other numbers are inactive results; . = no result shown. Sampled rows, rich in hits. Any-hit rate of the full collection: about 4.1%.
SMILES,hcDAF-12 act,DAX1 inh-1,DAX1 inh-2,hgDAF-12 ag,ssDAF-12 act,hgDAF12 ag,LXRb DAF12 ctr
c1ccc(Cc2nnc(-c3ccccc3)o2)cc1,2,0,4,14*,0,10,0
CC(=O)COc1ccc2cc(-c3ccccc3)c(=O)oc2c1,6.2*,2,3,17*,0,17*,1
CCCCC(=O)N1CCN(C(=O)c2ccc3nc(C)n(C4CCCC4)c3c2)CC1,0,0,.,2,-2,.,.
COc1cccc(-c2nnc(-c3ccc(C)o3)o2)c1,5,4.1*,0,14*,0,19*,1
CCOC(=O)c1c(C)nc2sc3c(=O)n(-c4ccc(OC)cc4)cnc3c2c1-c1ccc(OC)cc1,0,0,0,4,-1,.,.
O=C1/C(=C/c2ccc(O)cc2)COc2ccccc21,2,1,1,15*,-1,12*,1
Nc1cc2nc[nH]c2cc1N,6.1*,3,0,15*,0,6,0
O=c1[nH]c2ccccc2cc1-c1nnn(-c2ccc(F)cc2)n1,1,1,1,2,0,.,.
O=C(Nc1nc2cc3c(cc2s1)OCO3)c1ccco1,5,4,-5,19*,0,9,1
c1cnc2ccc(-c3ccc4ncccc4c3)cc2c1,5,3.8*,4,14*,-1,17*,1
Cc1cc(C(=O)CN2CCC(C)CC2)c(C)n1-c1ccc(F)cc1,1,3,1,14*,0,13*,1
CCOC(=O)CNC(=O)CSc1nc(C)cc(C)c1C#N,-1,-1,0,1,-1,.,.
Cc1ccc(/C=N/NC(=O)c2cc(C)oc2C)cc1,-1,0,.,5,-1,.,.
C[C@@H]1CNC(=O)c2c(C(=O)N3CCN(c4ccccc4)CC3)ncn21,-2,0,.,-3,-1,.,.
c1ccc(C2Oc3ccccc3C3CC(c4cccs4)=NN32)cc1 (stereo not drawn),6,1,2,16*,1,10,0
O=C(OC12CCCN(C1)/C(=C/c1ccccc1)C2)C1CCCC1 (stereo not drawn),0,0,.,-1,-1,.,.
COc1ccc(NC(=O)c2cc(-c3ccc(F)cc3C)n[nH]2)cc1OC,-3,2,.,-4,-1,.,.
O=C(O/N=C(\c1ccccc1)c1ccncc1)c1ccccc1Cl,1,0,0,-1,-1,.,.
C(=C\c1nnc(-c2cccs2)o1)/c1ccccc1,4,3.7*,3,18*,0,16*,1
O=C(N/N=C/C(Br)=C/c1ccccc1)c1cccs1,3,3,4.5*,24*,1,15*,1
C[C@H](CO)N1C[C@H](C)[C@@H](CN(C)Cc2ccccc2)Oc2ccc(NC(=O)CCCCCC(=O)Nc3ccccc3N)cc2C1=O,3,2,3,16*,-1,9,0
COc1ccc(S[C@]2(C(=O)N3CCN(c4ncccn4)CC3)CC(=O)N(P(=O)(OC)OC)[C@@H]2c2ccc(OC)cc2)cc1,-1,-2,.,3,-1,.,.
CCC(C)N(C(=O)c1oc(=O)c2ccccc2c1-c1ccc(C)cc1)C(C)CC (stereo not drawn),-3,-1,.,-2,-2,.,.
COc1cccc(CNC(=O)c2cccc(NC(=O)C3=C(C)OCCS3)c2)c1,0,-1,-1,-4,-1,.,.
Cc1ccccc1OCC(=O)Nc1ccccc1CO,1,0,1,1,-1,.,.
SMILES,hcDAF-12 act,DAX1 inh-1,DAX1 inh-2,hgDAF-12 ag,ssDAF-12 act,hgDAF12 ag,LXRb DAF12 ctr
O=C(C1CC(c2ccccc2O)=NO1)N1CCCC1 (stereo not drawn),1,1,-1,14*,-1,2,0
O=C(Nc1cccc(Cl)c1Cl)c1csc([C@H]2C[C@H](O)[C@@H](CO)O2)n1,5,2,.,15*,0,13*,1
CC(C)CN1C(=O)C[C@@]2(C(=O)N(C)c3ccc(NC(=O)C(F)(F)F)cc32)C1c1ccccc1 (stereo partly drawn),-2,0,.,3,-1,.,.
Cc1c(C(=O)NCC2CCCO2)oc2ccc3c(c12)C(=O)CC(C)(C)O3 (stereo not drawn),5,1,0,17*,0,12*,1
O=C(Nc1ccon1)c1ccc(Br)s1,0,-1,0,2,-1,.,.
Clc1cccc(Cc2c(-c3ccccc3)nc3c4ccccc4ccn23)c1,0,1,.,0,0,.,.
CCCCCC(=O)NC1CCCCN(C)C1=O (stereo not drawn),0,1,.,-3,0,.,.
OCCOCCNc1ncnc2c1cnn2-c1ccc(Cl)cc1,5,4.5*,3,15*,0,17*,1
COC(=O)C1=C(C)N(Cc2ccccc2C(F)(F)F)C(=NCc2ccccc2C(F)(F)F)NC1c1ccc(C(F)(F)F)cc1 (stereo not drawn),0,0,.,4,0,.,.
CCc1nc(Nc2ccncc2)c2oc3ccccc3c2n1,1,0,1,19*,-1,8,0
O=C(Nc1ccccc1OC(F)F)c1ccccc1,-1,0,1,-3,-1,.,.
COc1ccc(N2CCCN(CC(=O)Nc3ccc(Cl)c(Cl)c3)CC2)cc1,0,0,.,-2,-1,.,.
CCCCNC(=O)C1(C(=O)c2ccc(OC)cc2)CC(c2ccccn2)=NO1 (stereo not drawn),2,2,.,6,0,.,.
C/C(CC(=O)Nc1c(C)cc(C)cc1C)=N\NC(=O)OC(C)(C)C,1,1,3,13*,0,1,0
C[C@@H](C(=O)Nc1ccc2c(c1)OCCO2)n1nnc2ccccc2c1=O,2,1,2,13*,0,14*,1
O=C1c2ccccc2S(=O)(=O)N1CC1CC(c2ccccc2)=NO1 (stereo not drawn),2,2,2,8,-1,.,.
c1ccc(CCSc2nccn2-c2ccccc2)cc1,5.8*,2,2,14*,0,14*,1
Cc1ccc(NC(=O)c2[nH]cnc2C(=O)NN)cc1,0,1,1,13*,-1,2,0
CN1CCSc2ccc(C(=O)Nc3ccc(Cl)cc3)cc21,4,2,7.0*,18*,-1,17*,1
Oc1c(C=NCc2ccccc2)sc2ccccc12,4,1,12*,15*,0,16*,0
Cc1cc(C)cc(NC(=O)Nc2ccc3ccccc3n2)c1,1,1,2,2,-1,.,.

# Bioassay records deposited in PubChem by The Scripps Research Institute Molecular Screening Center.
